Screen size: about 190,000 compounds; about 1,300 (0.68%) were called active. Rule as the data show it: active = inhibition above about 50%; inactive = the rest. Shown is part of a subset that was picked to be rich in actives.
These compounds were tested against Mannose-6-phosphate isomerase (Homo sapiens) (UniProt P34949) (assay: human PMI inhibitors, high substrate, primary screen, biochemical, fluorescence intensity, high mannose 6-phosphate (AID 1220)). Details: recombinant PMI enzyme, coupled fluorescence intensity; at 20 µM; stronger effect = higher value.
Chain of Mannose-6-phosphate isomerase (Homo sapiens) (P34949 whole entry, looked up): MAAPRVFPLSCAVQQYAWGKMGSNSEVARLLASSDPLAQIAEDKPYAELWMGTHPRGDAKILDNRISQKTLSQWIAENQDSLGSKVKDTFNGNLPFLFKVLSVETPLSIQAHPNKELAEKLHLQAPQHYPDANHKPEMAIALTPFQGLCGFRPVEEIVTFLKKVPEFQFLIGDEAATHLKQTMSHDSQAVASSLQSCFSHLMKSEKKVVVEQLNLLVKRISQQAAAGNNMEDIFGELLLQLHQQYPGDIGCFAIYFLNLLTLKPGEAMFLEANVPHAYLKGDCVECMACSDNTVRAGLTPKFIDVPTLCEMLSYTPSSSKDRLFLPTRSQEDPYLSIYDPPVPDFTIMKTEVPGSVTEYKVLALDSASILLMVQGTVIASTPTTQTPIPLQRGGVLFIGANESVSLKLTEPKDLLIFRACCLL

Row | Compound | inhibition
1 | CN(c1ccc(OCC(=O)OCC(=O)NC2CCCC2)cc1)S(=O)(=O)c1ccc2ccccc2c1 | 23.5% (inactive)
2 | CN(C)/C=C/C(=O)c1cnc(-c2ccc(Cl)cc2)s1 | 0.9% (inactive)
3 | O=C(NC(=S)Nc1cc(C(F)(F)F)ccc1N1CCOCC1)c1sc2ccccc2c1Cl | 2.7% (inactive)
4 | FC(F)(F)c1cc(-c2cccs2)nc2nc(N3CCOCC3)sc12 | -4.4% (inactive)
5 | Oc1ccc(NCc2cccc(OCc3ccccc3)c2)cc1 | 58.9% (active)
6 | Cc1ccc2nc(N3CCOCC3)c(C=O)c(=O)n2c1 | 2.9% (inactive)
7 | CC(C)(C=O)C1=CC(=O)c2ccccc2C1=O | 12.2% (inactive)
8 | CN1CCS/C1=C\C=C1/SC(=S)N(CC(=O)O)C1=O | 19.8% (inactive)
9 | O=c1[nH]c2ccccc2n2cnnc12 | -5.9% (inactive)
10 | COc1ccccc1NC(=O)C1=C(C)NC(=O)NC1c1ccccc1[N+](=O)[O-] (stereo not drawn) | 19.9% (inactive)
11 | O=S(=O)(NC1CCCCC1Sc1ncccn1)c1ccc(Cl)cc1 (stereo not drawn) | -26% (inactive)
12 | O=C(N/N=C/c1ccc2c(c1)OCO2)c1sc2cccc(Cl)c2c1Cl | 12.6% (inactive)
13 | COc1cccc(=O)c2c(C)n(-c3ccc(C(=O)O)cc3)c(C)c12 | -16.3% (inactive)
14 | CN(C)CCCN1C(=O)c2cccc3c(Br)ccc(c23)C1=O | 52% (active)
15 | O=[N+]([O-])/C=C/c1c(OCc2ccccc2)ccc2ccccc12 | 3.1% (inactive)
16 | CCN(CCO)C1CC(=O)N(c2ccccc2C)C1=O (stereo not drawn) | -11.3% (inactive)
17 | O=C(N/N=C\c1cccc([N+](=O)[O-])c1O)C1COc2ccccc2O1 (stereo not drawn) | -15.4% (inactive)
18 | Cc1ccc2c(c1)N(CC(=O)N1CCN(c3nc4ccccc4s3)CC1)C(=O)C(C)O2 (stereo not drawn) | 0.6% (inactive)
19 | CCN(C(=O)c1ccc(NC(C)=O)cc1)c1ccccc1C | -3% (inactive)
20 | CCCC(=O)NCCc1nc2ccccc2n1CC(=O)c1ccccc1 | 4.9% (inactive)
21 | CCCc1ccc(C#N)c(SC2CC(=O)N(c3ccc(OC)cc3)C2=O)n1 (stereo not drawn) | 40.6% (inactive)
22 | O=C1CNC(=O)/C1=C\c1ccc(O)cc1 | -3.7% (inactive)
23 | Cc1cc(C)cc(OCC(=O)OCCN2C(=O)c3ccccc3C2=O)c1 | 11.5% (inactive)
24 | Cc1cc(C=NCCO)c(C)n1-c1cc(Cl)ccc1Cl | 1.2% (inactive)
25 | Cc1cccc2cc(C3CC(c4cccs4)=NN3C(=O)CCC(=O)O)c(Cl)nc12 (stereo not drawn) | 8.9% (inactive)
26 | CCCN1C(=O)S/C(=C\c2ccc(N3CCOCC3)cc2C)C1=O | 9.4% (inactive)
27 | CCCCCn1c(CN2CC(C)OC(C)C2)nc2c1c(=O)n(C)c(=O)n2C (stereo not drawn) | 8.9% (inactive)

Row | Compound | inhibition
28 | Cc1cc(NC(=O)COc2cccc(C)c2C)no1 | 4.6% (inactive)
29 | Cc1ccc2nc(C)c(C)nc2c1N | 23.4% (inactive)
30 | O=C(COC(=O)c1cccs1)NCc1ccco1 | -3.4% (inactive)
31 | Oc1ccc(NCc2ccccc2OCc2ccccc2)cc1 | 47.7% (inactive)
32 | CCCCc1nnc(NC(=O)C2CCCO2)s1 (stereo not drawn) | 4.7% (inactive)
33 | CCCCN(CCCC)C(=S)NC(=O)c1ccccc1Cl | 7.7% (inactive)
34 | COc1ccc(-c2nnn(CC(=O)N(CCCN3CCOCC3)C(C(=O)NC3CCCC3)c3ccco3)n2)cc1 (stereo not drawn) | 8.7% (inactive)
35 | O=S(=O)(Nc1cc(Sc2cccc3cccnc23)c(O)c2ccccc12)c1ccccc1 | 63.7% (active)
36 | COc1ccc(OCC(O)COc2ccc(OC)cc2)cc1 | -1.9% (inactive)
37 | Oc1ccc(/C=N/NC(=S)NCCN2CCOCC2)c(O)c1 | -21.6% (inactive)
38 | CN(C)c1cccc2c1C(=O)c1ccccc1C2=O | 55.7% (active)
39 | Oc1c(Br)cc(Cl)cc1C=Nc1ccc(N2CCOCC2)cc1 | 51.8% (active)
40 | CCOC(=O)C(NC(=O)Nc1cccc(C)n1)(OCC(F)(F)F)C(F)(F)F (stereo not drawn) | 59.1% (active)
41 | COc1cc(C(c2oc(CO)cc(=O)c2O)c2oc(CO)cc(=O)c2O)cc(OC)c1OC | -11.4% (inactive)
42 | CCN=c1scc(-c2ccco2)n1/N=C/c1ccc(OC)c(O)c1 | -17.3% (inactive)
43 | COc1ccc(N)c2c1OCCC2=O | 59.8% (active)
44 | COc1ccc(NC(=O)C(c2cc3c(cc2[N+](=O)[O-])OCO3)N(C)c2ccccc2)cc1 (stereo not drawn) | 43.1% (inactive)
45 | CCCc1nc(N)c(C#N)c(N)c1C#N | 3.2% (inactive)
46 | O=C(Nc1cccn(Cc2c(F)cccc2Cl)c1=O)NC1CCCCC1 | 17.3% (inactive)
47 | COc1ccc(OC)c(N=C2C(=O)Nc3ccccc32)c1 | 5.1% (inactive)
48 | Cc1noc(C)c1Cn1nc(C(=O)O)c2ccccc2c1=O | 1.4% (inactive)
49 | CC1CCc2c(sc(NC(=O)CSc3nnc(-c4ccccc4)o3)c2C#N)C1 (stereo not drawn) | 57.2% (active)
50 | Cc1c(C(=O)NC(C)CCc2ccccc2)cccc1[N+](=O)[O-] (stereo not drawn) | 10.1% (inactive)
51 | O=C(Cn1nc(C(F)(F)F)c2c1CCC2)NCc1ccc(Cl)cc1 | -8.7% (inactive)
52 | COc1cc(N2CCCC2)c(OC)cc1/C=C(/C#N)c1cccc(F)c1 | 11.2% (inactive)
53 | CCN(CC)S(=O)(=O)c1cccc(C(=O)N/N=C/c2ccccc2OCC(=O)O)c1 | 2.8% (inactive)

— PubChem BioAssay AID1220 (Sanford-Burnham Center for Chemical Genomics, 2008)
